Laboratory results as given in PubChem BioAssay (Tox21).
Records with an inconclusive call do not appear. Activity calls are given as the source filed them. Unless noted, the call rests on the fitted dose curve; in most records, active means well fitted curve in the direction sought with a large enough effect in the repeat runs; inconclusive means weak or mixed curves; inactive means no such curve, though single readings can be large; an effect the other way counts as inactive or inconclusive.

How the values were obtained:
[1] = qHTS assay to test for compound auto fluorescence at 535 nm (green) in HEK293 cells (AID 720680)
[2] = qHTS assay to test for compound auto fluorescence at 460 nm (blue) in HEK293 cell free culture (AID 720681)
Summary of the method: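 Compounds were added to cell-free DMEM with 10% FBS and fluorescence read directly. The blue channel used 405 nm excitation and 460 nm emission, with triamterene as the reference fluorophore.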

[3] = qHTS assay to test for compound auto fluorescence at 590 nm (red) in HEK293 cell free culture (AID 720683)
Summary of the method: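 Cell-free wells of DMEM with 10% FBS received compound, and intrinsic fluorescence was read at excitation/emission 540/590 nm. Values expressed as equivalence to Rose Bengal sodium.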

[4] = qHTS assay to test for compound auto fluorescence at 590 nm (red) in HepG2 cell free culture (AID 720684)
Summary of the method: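 Compounds are added to culture medium (MEM, 10% FBS) lacking cells, then fluorescence is read at excitation 540 nm, emission 590 nm, with Rose Bengal sodium as the equivalency standard.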

[5] = qHTS assay to test for compound auto fluorescence at 460 nm (blue) in HepG2 cell free culture (AID 720685)
Summary of the method: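 Compound (23 nL) or DMSO pinned into cell-free MEM with 10% FBS; blue fluorescence read at 405/460 nm excitation/emission, expressed as auto-fluorescence equivalency to triamterene.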

[6] = qHTS assay to test for compound auto fluorescence at 460 nm (blue) in HepG2 cells (AID 720687)
Summary of the method: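 HepG2 cells in MEM with 10% FBS, attached overnight at 37 C, were exposed to compound or DMSO for 1 hr at 37 C, 5% CO2. Blue fluorescence was read at 405/460 nm, with triamterene as reference fluorophore.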

[7] = qHTS assay to identify small molecule antagonists of the glucocorticoid receptor (GR) signaling pathway - cell viability counter screen (AID 720693); further: nearly all actives have a fitted effect of over 55% in size; further: potency means the concentration at half of the fitted maximal effect
[8] = qHTS assay for identifying genotoxic compounds that show differential cytotoxicity against isogenic chicken DT40 cell lines with known DNA damage response pathways - wild type cell line (AID 743012); further: nearly all actives have a fitted effect of over 60% in size; further: potency means the concentration at half of the fitted maximal effect
Summary of the method: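 Wild type DT40, 300 cells/well, ~0.5 h settle at 37 C/5% CO2; compounds in DMSO added by pintool; 40 h at 37 C/5% CO2; CellTiter-Glo, 30 min RT; luminescence.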

[9] = qHTS assay for identifying genotoxic compounds that show differential cytotoxicity against isogenic chicken DT40 cell lines with known DNA damage response pathways - Rev3 mutant cell line (AID 743014); further: nearly all actives have a fitted effect of over 55% in size; further: potency means the concentration at half of the fitted maximal effect
[10] = qHTS assay to identify small molecule antagonists of the androgen receptor (AR) signaling pathway - cell viability counter screen (AID 743033; further: nearly all actives have a fitted effect of over 45% in size)
[11] = qHTS assay to identify small molecule antagonists of the androgen receptor (AR) signaling pathway using the MDA cell line - cell viability counter screen (AID 743041; further: nearly all actives have a fitted effect of over 45% in size; further: potency means the concentration at half of the fitted maximal effect)
Summary of the method: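 Same-well cytotoxicity was assessed by CellTiter-Fluor in MDA-kb2 AR-luc cells after 16 h of compound treatment under R1881 agonism.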

[12] = qHTS assay to test for compound auto fluorescence at 535 nm (green) in HepG2 cell free culture (AID 720686)
[13] = qHTS assay for identifying genotoxic compounds that show differential cytotoxicity against isogenic chicken DT40 cell lines with known DNA damage response pathways - Rad54/Ku70 mutant cell line (AID 743015); further: nearly all actives have a fitted effect of over 60% in size; further: potency means the concentration at half of the fitted maximal effect
[14] = biological target: Androgen receptor (Homo sapiens) (UniProt P10275); assay: qHTS assay to identify small molecule antagonists of the androgen receptor (AR) signaling pathway (AID 743035; active means well fitted inhibition curve with a large enough effect in the signal ratio in the repeat runs, not every such curve was filed as active; the % refers to the signal ratio)
Sequence of Androgen receptor (Homo sapiens) (P10275 whole entry, looked up): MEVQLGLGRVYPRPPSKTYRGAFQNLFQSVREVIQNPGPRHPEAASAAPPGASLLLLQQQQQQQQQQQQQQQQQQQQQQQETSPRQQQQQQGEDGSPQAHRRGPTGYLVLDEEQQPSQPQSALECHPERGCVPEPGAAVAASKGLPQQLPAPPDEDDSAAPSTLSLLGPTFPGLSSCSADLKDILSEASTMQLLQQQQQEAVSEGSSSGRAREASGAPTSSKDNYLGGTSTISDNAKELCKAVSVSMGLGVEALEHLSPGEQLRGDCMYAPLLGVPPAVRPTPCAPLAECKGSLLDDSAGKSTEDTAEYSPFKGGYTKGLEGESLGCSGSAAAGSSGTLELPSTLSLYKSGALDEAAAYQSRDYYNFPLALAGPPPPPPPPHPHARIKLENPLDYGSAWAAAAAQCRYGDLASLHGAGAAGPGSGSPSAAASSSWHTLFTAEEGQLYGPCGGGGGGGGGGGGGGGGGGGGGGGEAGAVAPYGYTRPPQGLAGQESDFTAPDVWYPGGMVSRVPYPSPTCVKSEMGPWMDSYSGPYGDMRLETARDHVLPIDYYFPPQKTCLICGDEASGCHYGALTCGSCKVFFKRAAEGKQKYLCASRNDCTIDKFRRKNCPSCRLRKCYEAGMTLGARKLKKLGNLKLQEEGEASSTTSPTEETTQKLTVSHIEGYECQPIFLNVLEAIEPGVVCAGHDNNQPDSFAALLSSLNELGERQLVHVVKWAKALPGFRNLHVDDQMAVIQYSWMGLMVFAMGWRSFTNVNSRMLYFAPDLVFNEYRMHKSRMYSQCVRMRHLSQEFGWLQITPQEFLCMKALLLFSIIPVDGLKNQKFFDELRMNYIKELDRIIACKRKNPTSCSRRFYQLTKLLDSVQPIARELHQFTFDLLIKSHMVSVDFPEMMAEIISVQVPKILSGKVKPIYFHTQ
Summary of the method: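 Fluorescence from a beta-lactamase FRET substrate (LiveBLAzer B/G, 2 h, room temperature) measured inhibition of R1881-stimulated signaling in GeneBLAzer AR-UAS-bla HEK293 cells exposed to compound for 16 h at 37C.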

[15] = biological target: Androgen receptor (Homo sapiens) (UniProt P10275); assay: qHTS assay to identify small molecule agonists of the androgen receptor (AR) signaling pathway using the MDA cell line (AID 743040; further: nearly all actives have a fitted effect of over 20% in size)
Summary of the method: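 Human breast carcinoma MDA-kb2 reporter cells (MMTV-luc, AR/GR elements) were treated for 16 h at 37C in 0% CO2 following a 5 h settling period. Signal was quantified by ONE-Glo luminescence.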

[16] = biological target: Androgen receptor (Homo sapiens) (UniProt P10275); assay: qHTS assay to identify small molecule antagonists of the androgen receptor (AR) signaling pathway using the MDA cell line (AID 743042; further: nearly all actives have a fitted effect of over 55% in size; further: potency means the concentration at half of the fitted maximal effect)
Summary of the method: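 MDA-kb2 breast carcinoma cells carrying MMTV-luciferase (AR/GR responsive) were co-treated with compounds and the agonist R1881 for 16 h at 37C. Inhibition read as ONE-Glo luminescence; CellTiter-Fluor fluorescence measured in parallel for cytotoxicity.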

[17] = biological target: Glucocorticoid receptor (Homo sapiens) (UniProt P04150); assay: qHTS assay to identify small molecule agonists of the glucocorticoid receptor (GR) signaling pathway (AID 720691; active means well fitted activation curve with a large enough effect in the signal ratio in the repeat runs, not every such curve was filed as active; the % refers to the signal ratio)
Sequence of Glucocorticoid receptor (Homo sapiens) (P04150 whole entry, looked up): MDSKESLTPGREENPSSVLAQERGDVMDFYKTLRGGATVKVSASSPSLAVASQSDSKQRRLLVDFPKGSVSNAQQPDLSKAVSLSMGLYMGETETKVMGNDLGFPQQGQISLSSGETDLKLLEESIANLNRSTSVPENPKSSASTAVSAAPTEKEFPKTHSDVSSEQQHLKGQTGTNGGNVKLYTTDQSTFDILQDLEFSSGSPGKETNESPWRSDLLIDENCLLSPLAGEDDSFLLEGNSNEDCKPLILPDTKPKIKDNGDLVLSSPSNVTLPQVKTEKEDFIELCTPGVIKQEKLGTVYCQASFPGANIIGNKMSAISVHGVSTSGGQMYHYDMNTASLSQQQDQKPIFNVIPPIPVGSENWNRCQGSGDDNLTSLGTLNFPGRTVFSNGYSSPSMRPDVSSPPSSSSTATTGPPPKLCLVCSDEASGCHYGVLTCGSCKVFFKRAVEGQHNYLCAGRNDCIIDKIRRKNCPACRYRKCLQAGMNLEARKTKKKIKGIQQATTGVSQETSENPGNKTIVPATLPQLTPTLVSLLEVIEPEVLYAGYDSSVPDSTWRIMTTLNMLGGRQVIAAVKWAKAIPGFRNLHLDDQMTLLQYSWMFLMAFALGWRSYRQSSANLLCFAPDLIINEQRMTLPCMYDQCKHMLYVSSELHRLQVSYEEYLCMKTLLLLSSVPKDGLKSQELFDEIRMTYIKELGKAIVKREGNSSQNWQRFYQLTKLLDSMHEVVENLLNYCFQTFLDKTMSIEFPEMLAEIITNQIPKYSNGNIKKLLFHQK
Summary of the method: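 Fluorescence intensity from LiveBLAzer B/G FRET substrate (2 h, room temperature) reports beta-lactamase expression driven by the glucocorticoid response element in GR-bla HeLa cells after 18 h compound exposure at 37 C.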

[18] = biological target: Glucocorticoid receptor (Homo sapiens) (UniProt P04150); assay: qHTS assay to identify small molecule antagonists of the glucocorticoid receptor (GR) signaling pathway (AID 720692; active means well fitted inhibition curve with a large enough effect in the signal ratio in the repeat runs, not every such curve was filed as active; the % refers to the signal ratio)
Summary of the method: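 HeLa GR-bla cells; cmpd + dex 5 nM final, 18 h 37 C; LiveBLAzer B/G FRET substrate 2 h RT; fluorescence intensity read. Antagonist mode, qHTS.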

[19] = biological target: Androgen receptor (Homo sapiens) (UniProt P10275); assay: qHTS assay to identify small molecule agonists of the androgen receptor (AR) signaling pathway (AID 743036; active means well fitted activation curve with a large enough effect in the signal ratio in the repeat runs, with a control signal flat, not every such curve was filed as active; the % refers to the signal ratio)
Summary of the method: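 AR-bla HEK293 cells, 2,000/well; 4 h preincubation 37C/5% CO2; compound (DMSO) 16 h at 37C; LiveBLAzer B/G FRET substrate 2 h RT; fluorescence intensity read-out.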
On the % scale 0 is the no-effect control and ±100 the full control effect.

COc1ccc(C(=O)c2ccc(C)cc2)c(O)c1
inactive: outcome [1] | Potency [2] | outcome [3] | outcome [4] | outcome [5] | outcome [6] | Potency [7] | Potency [8] | Potency [9] | Potency [10] | Potency [11]

NC(=O)c1ccccc1C(N)=O
inactive: outcome [1] | Potency [2] | outcome [3] | outcome [4] | outcome [5] | outcome [12] | outcome [6] | Potency [7] | Potency [9] | Potency [13] | Potency [10] | Potency [14] | outcome [15] | Potency [16]

N#C[C@@H]1CC(F)(F)CN1C(=O)CNC1CC2CCC(C1)N2c1ncccn1 (stereo partly drawn)
inactive: outcome [1] | Potency [2] | outcome [3] | outcome [4] | outcome [5] | outcome [12] | outcome [6] | Potency [17] | Potency [18] | Potency [7] | Potency [10] | Potency [14] | outcome [19] | outcome [15] | Potency [11] | Potency [16]

CCCCCCCCCCCCCCCCCCCl
inactive: fluorescence, % of fluorescein [1] -0.0209% [at 3.72 µM] | fluorescence, % of fluorescent control [2] -0.0234% [at 3.72 µM] | fluorescence, % of fluorescent control [3] 0.0246% [at 3.72 µM] | fluorescence, % of Rose Bengal [4] -0.217% [at 3.72 µM] | fluorescence, % of fluorescent control [5] -0.0175% [at 3.72 µM] | fluorescence, % of fluorescent control [6] -0.0032% [at 3.72 µM] | viability change, negative = cytotoxic [7] -4.59% [at 7.04 µM] | activity change, negative = cytotoxicity [8] 14.5% [at 8.52 µM] | activity change, negative = cytotoxicity [10] -8.37% [at 7.04 µM] | viability change, negative = cytotoxic [11] -1.19% [at 8.47 µM]

Cc1ccc2c(Cl)cc(Cl)c(O)c2n1
active: Potency [7] 23.9 µM | Potency [8] 1.88 µM | Potency [9] 2.37 µM | Potency [13] 1.88 µM | Potency [11] 9.44 µM | Potency [16] 2.66 µM
inactive: outcome [1] | Potency [2] | outcome [3] | outcome [4] | outcome [5] | outcome [12] | outcome [6] | Potency [17] | outcome [15]

CCOc1ccc2c(c1)C(C)CC(C)(C)N2 (stereo not drawn)
active: Potency [9] 54.5 µM | Potency [13] 48.6 µM
inactive: outcome [1] | Potency [2] | outcome [3] | outcome [4] | outcome [5] | outcome [12] | outcome [6] | Potency [17] | Potency [7] | Potency [10] | outcome [19] | outcome [15] | Potency [11] | Potency [16]

C=CC(O)CCCCC (stereo not drawn)
inactive: outcome [1] | Potency [2] | outcome [3] | outcome [4] | outcome [5] | outcome [12] | outcome [6] | Potency [7] | Potency [9] | Potency [13] | Potency [10] | Potency [11]

C=CC(C)(O)CC/C=C(/C)CCC=C(C)C (stereo not drawn)
active: Potency [9] 54.5 µM | Potency [13] 61.1 µM
inactive: outcome [1] | Potency [2] | outcome [3] | outcome [4] | outcome [5] | outcome [12] | outcome [6] | Potency [17] | Potency [18] | Potency [7] | Potency [10] | Potency [11]
